Compound activity deposited in PubChem by National Center for Advancing Translational Sciences (NCATS).
An excerpt weighted towards active compounds, which were near 21% of everything screened.
Pf growth 96h – inhibits malaria parasite growth, 96 h; P. falciparum luciferase reporter growth, 96 h; Potency, µM (titrated, usually from 28.7 µM), usual class: inhibitors; 320,000 tested, 6.9% active; AID 504834
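Readout is luminescence from an integrated firefly luciferase in P. falciparum. Red cells, 2% hematocrit and 0.05% parasitemia final, were cultured with compound through two parasite generations (96 hours) at 37 C, 5% CO2.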
Pf growth 48h – P. falciparum growth inhibition at 48 hours (one generation); P. falciparum luciferase growth in erythrocytes, 48 h; Potency, µM (titrated, usually from 28.7 µM), usual class: inhibitors; 310,000 tested, 5.9% active; AID 504832
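Firefly luciferase activity from engineered P. falciparum reports growth; inhibitors lower the luminescent signal. Cultures contained 2% hematocrit erythrocytes at 0.1% final parasitemia.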
CHX counter – counter-screen hit for Shiga toxin inhibitors, cycloheximide | cell reporter, cycloheximide protein synthesis inhibition counterscreen | max response, % | AID 2314 | 300,000 tested, 12% active; in the data active = max response mostly above about 13%, no sharp cut-off; inactive = mostly below about 14%; also: read at 38.3 µM for the half of the compounds with a filed dose
Shiga toxin inh – inhibitors of Shiga toxin in Vero cells; Vero cells, Shiga toxin protein synthesis inhibition reporter; 290,000 tested, 9.2% active; AID 2315; inhibition, % at 38.7 µM; in the data active = inhibition mostly above about 28%, no sharp cut-off; inactive = mostly below about 43%
Hits are given with their value. Unless noted, calls follow the shape of the dose curve; as a rule, active = well fitted inhibition curve with a large enough effect; inconclusive = small, poorly fitted or top-dose-only effect, or another doubt; inactive = no such curve, though single readings can be large or run the other way.

What do the screens show for `CCN1C(=O)C2(C(C(=O)c3cc4ccccc4o3)=C(O)C(=O)N2CCCN2CCOCC2)c2ccccc21` (stereo not drawn)?
Pf growth 96h: inactive; Pf growth 48h: inactive; CHX counter: inactive; Shiga toxin inh: inactive

What do the screens show for `Cc1ccc(-n2nc(C)c(NC(=O)CCl)c2C)cc1`?
Pf growth 96h: inactive; Pf growth 48h: 3.7µM; CHX counter: inactive; Shiga toxin inh: inactive

Results for COc1ccc(-n2nc(C(=O)NCC(=O)N3CCN(Cc4ccccc4)CC3)c3ccccc3c2=O)cc1OC ?
Pf growth 96h: 1µM; Pf growth 48h: inconclusive; CHX counter: inactive; Shiga toxin inh: inactive

What do the screens show for `O=C(CSc1ccc(F)cc1)Nc1ccccc1Br`?
Pf growth 96h: inactive; Pf growth 48h: inconclusive; CHX counter: 33; Shiga toxin inh: inactive

How did CCCCc1ccc(NC(=S)Nc2ccc(Cl)c(S(=O)(=O)N(C)C)c2)cc1 do in these assays?
Pf growth 96h: inconclusive; Pf growth 48h: inactive; CHX counter: inactive; Shiga toxin inh: inactive

How did Cc1ccc(NC(=O)C2Cc3ccccc3C(=O)O2)cc1 (stereo not drawn) do in these assays?
Pf growth 96h: inactive; Pf growth 48h: inactive; CHX counter: 36.4; Shiga toxin inh: 86.8

How did Cc1ccc(S(=O)(=O)Nc2cccc(C(=O)NCCCN3CCOCC3)c2)cc1F do in these assays?
Pf growth 96h: inactive; Pf growth 48h: inactive

Results for Nc1nc(-c2ccc(Cl)cc2)nc(-c2ccc(Cl)cc2)n1 ?
Pf growth 96h: inactive; Pf growth 48h: inactive; CHX counter: inactive; Shiga toxin inh: inactive

Results for NS(=O)(=O)c1ccc(CNC(=O)CNC(=O)c2ccc(F)cc2)cc1 ?
Pf growth 96h: inactive; Pf growth 48h: inactive; CHX counter: 14.9; Shiga toxin inh: 67.8

Results for Cn1nc(-c2ccccc2)cc1NC(=O)CCCC(=O)O ?
Pf growth 96h: inactive; Pf growth 48h: inactive; CHX counter: inactive; Shiga toxin inh: inactive

How did Cc1csc(NC(=O)c2ccco2)c1C(=O)c1ccccc1 do in these assays?
Pf growth 96h: inactive; Pf growth 48h: inactive; CHX counter: inactive; Shiga toxin inh: inactive

How did CCCCn1cnc2c1c(=O)n(CC(=O)c1cc(C)n(C)c1C)c(=O)n2CC(C)C do in these assays?
Pf growth 96h: 12µM; CHX counter: inactive; Shiga toxin inh: inactive

How did COCCN(CC(=O)NCC1CCCO1)C(=O)CCC(=O)Nc1cc(C)on1 (stereo not drawn) do in these assays?
Pf growth 96h: 1.7µM; Pf growth 48h: inactive; CHX counter: inactive; Shiga toxin inh: inactive

What do the screens show for `O=C(CN(CC1CCCO1)C(=O)CCC(=O)Nc1nccs1)NCC1CCCO1` (stereo not drawn)?
Pf growth 96h: 13µM; Pf growth 48h: inactive; CHX counter: inactive; Shiga toxin inh: inactive

How did O=C(NCC(=O)N1CCCC1)c1ccc(Br)cc1 do in these assays?
Pf growth 96h: inactive; Pf growth 48h: inactive; CHX counter: inactive; Shiga toxin inh: inactive

How did O=C(Nc1sc2c(c1C(=O)Nc1cccc(Cl)c1)CCCC2)c1cccs1 do in these assays?
CHX counter: inactive; Shiga toxin inh: inactive

What do the screens show for `CCC(CC)c1nnc(NC(=O)C23CC4CC(CC(NC(C)=O)(C4)C2)C3)s1`?
Pf growth 96h: inconclusive; Pf growth 48h: inconclusive; CHX counter: inactive; Shiga toxin inh: inactive

How did COc1ccc([C@@H]2[C@@H]3C(=O)N(C(C)(C)C)C(=O)[C@@H]3[C@]3(CC(C)C)C(=O)N(c4cccc(Br)c4)C(=O)N23)cc1 do in these assays?
Pf growth 96h: 3.7µM; Pf growth 48h: inconclusive; CHX counter: inactive; Shiga toxin inh: inactive

Results for COc1cccc(OCCCN2CCN(S(=O)(=O)c3ccc(NC(C)=O)cc3)CC2)c1 ?
Pf growth 96h: inconclusive; CHX counter: inactive; Shiga toxin inh: inactive

Results for Cc1ccc(NC(=O)c2cc(-c3ccc4c(c3)OCO4)on2)cc1 ?
Pf growth 96h: inactive; Pf growth 48h: inactive; CHX counter: inactive; Shiga toxin inh: inactive

What do the screens show for `O=C(NCc1ccccc1)c1ccc(NC(=O)c2ccco2)cc1`?
Pf growth 96h: inactive; Pf growth 48h: inactive; CHX counter: inactive; Shiga toxin inh: inactive

Results for CN(C(=O)Cn1nnc2ccccc2c1=O)C1CCCCC1 ?
Pf growth 96h: inactive; Pf growth 48h: inactive; CHX counter: inactive; Shiga toxin inh: inactive

How did COc1ccc(N(CC(=O)NCc2ccco2)S(=O)(=O)c2ccc(OC)c(OC)c2)cc1 do in these assays?
Pf growth 96h: 15µM; CHX counter: inactive; Shiga toxin inh: inactive

How did CC(=O)c1c(C)nc(-c2ccc(Cl)cc2)nc1N=CN(C)C do in these assays?
Pf growth 96h: inconclusive; Pf growth 48h: inactive; CHX counter: 45.7; Shiga toxin inh: 70.3

What do the screens show for `CCNc1nc(NCC)n2c(SCC(=O)N(CC)C3CCCCC3)nnc2n1`?
Pf growth 96h: 7.4µM; Pf growth 48h: inconclusive; CHX counter: inactive; Shiga toxin inh: inactive

Results for C(=N\n1cnnc1)/c1cn(-c2cccs2)nc1-c1ccccc1 ?
Pf growth 96h: inactive; Pf growth 48h: inactive; CHX counter: 37.1; Shiga toxin inh: 65.8

How did COc1ccc(S(=O)(=O)N(CC(=O)NCC2CCCO2)C2CCCCC2)cc1OC (stereo not drawn) do in these assays?
Pf growth 96h: inconclusive; Pf growth 48h: inactive; CHX counter: inactive; Shiga toxin inh: inactive

How did Cc1cccc(NC(=O)C2C3C=CC(O3)C2C(=O)O)c1 (stereo not drawn) do in these assays?
Pf growth 96h: inconclusive; Pf growth 48h: inactive; CHX counter: inactive; Shiga toxin inh: inactive

How did O=C1CSC(=Nc2ccc(Cl)cc2)N1Cc1cccnc1 do in these assays?
Pf growth 96h: inconclusive; Pf growth 48h: inactive; CHX counter: inactive; Shiga toxin inh: inactive

What do the screens show for `CCOc1ncccc1C(=O)Nc1cccc(-c2nc3cccnc3s2)c1`?
Pf growth 96h: inactive; Pf growth 48h: inactive; CHX counter: inactive; Shiga toxin inh: inactive

How did CN(C)S(=O)(=O)c1cccc(C(=O)Nc2ccc3c(c2)CCC3)c1 do in these assays?
Pf growth 96h: inactive; Pf growth 48h: inactive; CHX counter: 43; Shiga toxin inh: 106

How did O=C(CSc1nc2ccccc2[nH]1)Nc1c(F)cccc1F do in these assays?
Pf growth 96h: inactive; Pf growth 48h: inactive; CHX counter: inactive; Shiga toxin inh: inactive

Results for COc1ccc(-c2ocnc2C(=O)Nc2ccc(N3CCOCC3)cc2N2CCOCC2)cc1OC ?
Pf growth 96h: inactive; Pf growth 48h: 8.3µM; CHX counter: inactive; Shiga toxin inh: inactive

What do the screens show for `Cc1ccc(N=CC2=C(O)CC(c3ccco3)CC2=O)cc1` (stereo not drawn)?
Pf growth 96h: inactive; Pf growth 48h: inactive; CHX counter: 21; Shiga toxin inh: inactive

How did CC1(C)CC1C(=O)N/C(=C/CCCCSCC(N)C(=O)O)C(=O)O (stereo not drawn) do in these assays?
Pf growth 96h: inactive; Pf growth 48h: inactive; CHX counter: inactive; Shiga toxin inh: inactive

What do the screens show for `COc1ccc(Cl)cc1NC(=O)c1cc(-c2ccccc2O)n[nH]1`?
Pf growth 96h: 10µM; Pf growth 48h: 10µM; CHX counter: inactive; Shiga toxin inh: inactive

What do the screens show for `COc1ccc(NC(=O)c2ccc(=O)[nH]c2)cc1S(=O)(=O)N1CCCCC1`?
Pf growth 96h: inactive; Pf growth 48h: inactive; CHX counter: inactive; Shiga toxin inh: inactive

How did Cc1ccc(OCCn2cc(/C=C/C(=O)O)c3ccccc32)cc1 do in these assays?
Pf growth 96h: inconclusive; Pf growth 48h: inactive; CHX counter: inactive; Shiga toxin inh: inactive
